Compounds without any hit were thinned out: in the full panel of roughly 83,000, 20% have a hit.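 96-well plates, one dose, 48 hours. Percent growth reported; active if below 10.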 Active and inactive are the calls of the source.
The compounds below were run on MDA-MB-231 breast (assay: NCI-60 one-dose screen, 48 h (100 = growth as untreated, 0 = no growth, -100 = all killed)). Settings: 10 µM unless noted.

Structure (SMILES)	growth
C#Cc1nc(C2=C(C)C(=O)/C(=N/OC(C)=O)C2)cs1	30.3% (inactive)
CSCCC(C(=O)O)N1C(=O)/C(=C/c2ccc(O)c(O)c2)SC1=S (stereo not given)	97.1% (inactive)
CC(=NNc1ncnc2ccccc12)c1ccc(S(C)(=O)=O)cc1	93% (inactive)
Nc1c(C(=O)c2ccc(Br)cc2)oc2nc(-c3cnccn3)cc(-c3cccs3)c12	101% (inactive)
COc1cc(-c2nc3ccc(-c4nnc(SCC(=O)Nc5ccc(C(C)=O)cc5)o4)cc3[nH]2)cc(OC)c1OC	96% (inactive)
N#Cc1nc(-c2ccccc2)oc1S(N)(=O)=O	47.9% (inactive)
O=C(CN1C(=O)/C(=C/c2ccccc2)SC1=S)N1CCOCC1	95.2% (inactive)
Nc1ncc(-c2ccc3ncnc(N4CCc5cc(F)c(Cl)cc54)c3c2)cc1CO	17% (inactive)
Cc1ccc(C(=O)Nc2cccc(C(F)(F)F)c2)cc1Nc1nc(-c2cnccn2)nc2c1cnn2C	25.3% (inactive)
Clc1ccc2c(NCCCn3ccnc3)c3oc4ccc(Cl)cc4c3nc2c1	58.8% (inactive)
CN(C)CCCNc1c2ccc(Cl)cc2nc2c1oc1ccc(Cl)cc12	-60.9% (active)
O=C(N/N=C/c1ccc[nH]1)c1[nH]c2ccc(Br)cc2c1-c1ccccc1	14% (inactive)
C#Cc1nc(C2=C(C)/C(=N/OCc3ccccc3)CC2)cs1	-39.2% (active)
N#Cc1ccc(C(=O)CSc2nc(Nc3ccc(S(N)(=O)=O)cc3)c3ccccc3n2)cc1	105% (inactive)
C=CCn1c(SCC(=O)c2ccccc2)nnc1-c1c[nH]c2ccccc12	88.8% (inactive)

Reference: PubChem BioAssay (NCI)
